Columns and labels:
[1] = target: T1, Aspartate--tRNA(Asp/Asn) ligase (Mycobacterium tuberculosis (strain ATCC 25618 / H37Rv)) (UniProt P9WFW3); assay: Assay for Asp RNA synthetase-1 from Mycobacterium tuberculosis; type: functional; set-up: scale not given: direction of the effect not stated beside the values; details: 30 µM; also: in the data most compounds retested in dose-response had high values
T1 sequence (whole entry): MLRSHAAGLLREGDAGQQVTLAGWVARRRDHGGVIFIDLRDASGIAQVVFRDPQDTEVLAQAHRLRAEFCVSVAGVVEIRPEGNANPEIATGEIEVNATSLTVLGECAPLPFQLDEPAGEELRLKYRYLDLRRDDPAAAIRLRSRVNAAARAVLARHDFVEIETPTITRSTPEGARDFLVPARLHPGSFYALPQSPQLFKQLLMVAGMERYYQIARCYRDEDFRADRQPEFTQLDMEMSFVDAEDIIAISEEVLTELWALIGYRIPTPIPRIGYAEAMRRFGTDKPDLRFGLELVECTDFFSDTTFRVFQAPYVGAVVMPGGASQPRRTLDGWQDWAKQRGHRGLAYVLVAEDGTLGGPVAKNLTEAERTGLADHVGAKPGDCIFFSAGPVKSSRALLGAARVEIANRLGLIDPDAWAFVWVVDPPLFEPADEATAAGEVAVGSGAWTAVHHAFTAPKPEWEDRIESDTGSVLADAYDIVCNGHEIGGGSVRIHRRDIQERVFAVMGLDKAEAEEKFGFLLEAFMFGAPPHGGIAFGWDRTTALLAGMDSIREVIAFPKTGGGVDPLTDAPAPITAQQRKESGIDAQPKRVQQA

[2] = target: Shiga toxin 2 (Escherichia coli O157:H7) (UniProt P09385+P09386); assay: E. coli 0.157:H7 Shiga Toxin SOP - stx2 screening assay; type: functional; set-up: scale not given: direction of the effect not stated beside the values; details: 30 µM

| SMILES | Percent Effect [1] [%] | Percent Effect [2] [%] |
| --- | --- | --- |
| Cc1ccc(NC2CCN(C(=O)Cc3cccc(F)c3)CC2)nn1 | 14.3 | 11.3 |
| CSC(C)C(=O)N1CCCN(Cc2cnn(C(C)C)c2)CC1 (stereo unspecified) | -0.235 | 20.4 |
| Cc1cncc(C(=O)N2CCC(Cn3cc(-c4ccsc4)nn3)CC2)c1 | -0.792 | -26.5 |
| N#Cc1ccc(C(=O)N2CC[C@H]3[C@@H]2CCC(=O)N3c2ccccc2)cc1 | 0.485 | -9.64 |
| O=C(c1cccc(S(=O)(=O)NCCCc2ccco2)c1)N1CCOCC1 | 6.79 | -0.897 |
| CC(=O)NCCNC(=O)N(C)Cc1ccc2c(c1)OCCO2 | -4.52 | 15.2 |
| COCC1CN(S(C)(=O)=O)Cc2ncn(CC3CC3)c21 (stereo unspecified) | -3.82 | -1.74 |
| Cc1ccc(NC2CCN(C(=O)CN(C)C3CC3)CC2)nn1 | -0.538 | -2.23 |
| Clc1ccc(CN2CCCC(Cn3cncn3)C2)c2ncccc12 (stereo unspecified) | 2.62 | -50.6 |
| Cc1nc(CN2CCOC(Cn3cncn3)C2)nc2ccccc12 (stereo unspecified) | -2.91 | 16.4 |
| O=C([C@H]1COC[C@H]2CN(C3CCCC3)C[C@H]21)N1CCCCO1 | 5.94 | -2.98 |
| Cc1csc(N2CCN(C(=O)Cc3ccsc3)CC2)n1 | 6.55 | -7.04 |
| CN1CCC(NC(=O)NCCNc2ccccn2)CC1 | 0.524 | -5.67 |
| O=C(C1=CCCC1)N1CCC[C@]2(C[C@@H](OCc3ccncc3)CO2)C1 | 5.27 | -14.6 |
| O=C(CCn1cncn1)NC1(c2cccc(Br)c2)CCC1 | 8.08 | -21.1 |
| Cc1cnn(CC2CN(CCN3CCCC3=O)CCO2)c1 (stereo unspecified) | -4.53 | 8.14 |
| Cc1cc(F)ccc1S(=O)(=O)NCc1cccc(C(=O)N2CCCC2)c1 | -1.3 | 30.6 |
| CCc1cnc(N)nc1NCCN1CCCCC1 | 0.268 | -30.3 |
| COc1ncccc1NC(=O)NCC1CCS(=O)(=O)C1 (stereo unspecified) | 1.33 | -1.65 |
| O=C(c1ccn(-c2cccc(Cl)c2)n1)N1CCN(C2CC2)CC1 | -1.64 | 20.3 |
| COc1ccc(C(=O)N2C[C@@H](C(=O)O)[C@H](c3ccccc3C)C2)c(O)c1 | 8.11 | 0.95 |
| CC(C)c1noc(CCCC(=O)N2CCN(Cc3ccncc3)CC2)n1 | 3.6 | -20.6 |
| CC(C)Oc1ncccc1CNC(=O)c1ccco1 | -4.72 | -7.65 |
| CCn1cc(CN(C)S(=O)(=O)c2cc(Cl)ccc2Cl)cn1 | -5.08 | -51.4 |
| Cn1ccnc1CN1CCN(CCOc2ccccc2C#N)CC1 | -0.506 | 16.8 |
| Cc1cc(C[C@@H]2CCC[C@H]2NCc2ccccc2C(F)(F)F)on1 | 3.02 | 26 |

| SMILES | Percent Effect [1] [%] | Percent Effect [2] [%] |
| --- | --- | --- |
| O=C(Nc1cccc(CN2CCOC2=O)c1)N1CCOCC1 | 1.78 | -57.1 |
| CCn1cnnc1C1CCN(C(=O)c2cccc3c2ccn3C)CC1 | -3.52 | -25.8 |
| Cc1nn(C)c(C)c1CNCc1ccnc(N2CCOCC2)c1 | -2.46 | -9.51 |
| Cc1cc(CN2CC[C@H]3C[C@H](C(=O)N4CCC(C)CC4)O[C@H]3C2)no1 | 1.91 | 0.444 |
| CC1=N[C@@]2(CC[C@@H]3CN(S(=O)(=O)N(C)C)C[C@@H]32)C(=O)N1CC(C)C | 6.65 | -4.62 |
| O=C(Nc1ccccc1)c1nn(C2CCS(=O)(=O)C2)c2c1CCCC2 (stereo unspecified) | 0.629 | 4.6 |
| O=C(CN1CCOC(Cn2cccn2)C1)Nc1nncs1 (stereo unspecified) | -1.58 | -15.4 |
| CC1=Nc2c(c(=O)[nH]n2C(C)C)C(c2cccs2)S1 (stereo unspecified) | 7.78 | 5.29 |
| OC1(Cn2ccc3ncccc32)CCN(Cc2ccccn2)CC1 | 11.7 | -31.8 |
| Cc1cccc(NC2CCN(C(=O)Nc3cc(C)on3)CC2)n1 | -5.71 | -63.5 |
| O=C(c1ccc(C2CCCO2)s1)N1CCN(c2ccccc2F)CC1 (stereo unspecified) | 1.1 | -30.2 |
| COCCN1C(=O)C[C@H]2[C@H]1CCN2Cc1ccc(OC)cc1 | 6.6 | -4.38 |
| CCCc1nc(CN2CCCC(Cn3cncn3)C2)no1 (stereo unspecified) | -3.39 | -26.6 |
| Cc1cc(NC(=O)CN(C)C2CCCN(c3cccnn3)C2)n(C)n1 (stereo unspecified) | 5.7 | 30.1 |
| CNC(=O)c1nc2c(s1)CCN(C(=O)Cc1ccc(OC)cc1)CC2 | 0.107 | -7.44 |
| OC(CN1CCN(Cc2ccc(F)cc2)CC1)C1CC1 (stereo unspecified) | -7.53 | -3.92 |
| Cc1cc(N2CCN(C(=O)c3cc(Cl)c[nH]3)CC2)nc(N)n1 | 3.4 | -96.7 |
| O=C(CSC1CCc2ccccc2NC1=O)NCCO (stereo unspecified) | 0.805 | -11.3 |
| CCN(CCNC(=O)c1ccccc1OCCOC)C1CC1 | -0.655 | -72 |
| CCOC(=O)CNC(=O)c1cccnc1Oc1ccc(Cl)cc1 | -1.89 | 6.74 |
| CN(C)C(=O)C1CN(Cc2c[nH]cn2)CCN(C2CCOCC2)C1 (stereo unspecified) | 0.313 | -8.14 |
| c1cc(CNCc2ccc3c(c2)CCO3)cc(N2CCOCC2)n1 | -4.98 | -32.6 |
| CC(NC(=O)CCn1cncn1)c1nnc2n1CCCCC2 (stereo unspecified) | -0.486 | -13.7 |
| Cc1cnn(CC2CCCN2Cc2nccn2C)c1 (stereo unspecified) | 5.22 | 7.58 |
| Cc1cc(CN2CCN(C(=O)NC(C)c3cccnc3)CC2)on1 (stereo unspecified) | -1.43 | 24.6 |
| COc1ccc(CCN2CCCC(CN(C)Cc3ccc(C)o3)C2)cc1 (stereo unspecified) | -1.25 | -11.5 |

| SMILES | Percent Effect [1] [%] | Percent Effect [2] [%] |
| --- | --- | --- |
| CCN(Cc1ccc2c(c1)OCCO2)C(=O)NC(C)Cn1ccnc1 (stereo unspecified) | 5.58 | -4.95 |
| O=C(NCCCNc1ccccc1)c1scnc1Cl | -0.926 | -10.4 |
| COc1ccc(OCc2nc(C(=O)N3CC[C@H](O)[C@@H](O)C3)co2)cc1 | -0.903 | 8.98 |
| Cc1cccc(OCCC(=O)N2CCCN(C(N)=O)CC2)c1C | 0.542 | 7.91 |
| COc1cc(C)ccc1OCCC(=O)N1CCCC1Cn1cccn1 (stereo unspecified) | 2 | 12.8 |
| CNC(=O)C1(CCCc2ccncc2)CCCN1 (stereo unspecified) | 4.78 | 1.85 |
| O=C(N[C@@H]1CN(Cc2ccc3c(c2)OCO3)[C@@H]2CCCO[C@@H]21)C1CC1 | 5.97 | 9.3 |
| CC(C)(C)C(O)CN1CCN(C(=O)c2cccc3ncccc23)CC1 (stereo unspecified) | 0.278 | -208 |
| COCCc1noc(CN2CCc3nn(C(C)C)c(=O)cc3C2)n1 | -0.0281 | 19.6 |
| O=C(Nc1ccccc1)N1CCn2nnc(COc3cccnc3)c2C1 | 9.35 | -2.97 |
| CN1CCC/C1=N\S(=O)(=O)c1ccc(NC(=O)c2ccc(F)cc2)cc1 | 4.61 | -109 |
| O=C(c1cnco1)N1C[C@@H]2CC[C@H](Oc3cccc(F)c3)[C@@H]2C1 | -3.5 | -73.9 |
| Cc1nc(-c2cccc(C(=O)O)c2)cc(C2CCN(C(C)C)C2)n1 (stereo unspecified) | -4.63 | 4.12 |
| Cc1cc(CNC(=O)NC(C)c2ccncc2)no1 (stereo unspecified) | 7.94 | -40 |
| CCOC(C)c1nc(CN2CCC(CNC(C)=O)CC2)cs1 (stereo unspecified) | -2.51 | 3.11 |
| COCCc1noc(CN2CCCCC2Cn2nc(C)cc2C)n1 (stereo unspecified) | -0.417 | 1.32 |
| COCCNC(=O)c1ccc(C)c(-n2cccc2)c1 | -0.779 | -6.48 |
| CC(C)NC(=O)N1C[C@H]2C[C@H](C(=O)NCc3ccccc3)[C@@H](C1)O2 | 2.3 | 1.68 |
| CC(C)(O)CN1CCN(C(=O)c2cc3ccccc3c(=O)[nH]2)CC1 | -2.19 | -6.56 |
| O=C(NCCc1nnc2n1CCC2)NC1(c2cccc(F)c2)CC1 | 3.98 | -25 |
| Cc1ccc(CNC(=O)CN2CCN(CC(O)C3CC3)CC2)cc1 (stereo unspecified) | 1.21 | -15.5 |
| CCCC1(CO)CCCN(c2ncccc2F)C1 (stereo unspecified) | 0.836 | -7.35 |
| Cc1ccc(CC(=O)NCCCNS(C)(=O)=O)cc1 | 2.46 | -16.3 |
| Cc1csc(CNC(=O)NCCc2ccc3c(c2)OCCO3)n1 | -5.39 | -15.4 |
| COc1ccc(OC)c(NC(=O)N2CCCC2c2ccco2)c1 (stereo unspecified) | -4.36 | 0.199 |
| O=C(NCc1nnc2n1CCCC2)N1CCc2ccccc2C1 | 1.56 | -5.06 |

| SMILES | Percent Effect [1] [%] | Percent Effect [2] [%] |
| --- | --- | --- |
| Cc1ccc(C(CNC(=O)NCc2cc[nH]n2)N2CCOCC2)o1 (stereo unspecified) | 0.256 | -34.1 |
| Cc1ccc(N2CC[C@H]3O[C@@H](C(=O)NCc4ccco4)CC[C@H]32)nn1 | 12.5 | -10.5 |
| Fc1ccc(CN2CCCN(Cc3cscn3)CC2)cc1 | 1.87 | 2.42 |
| CCn1cnnc1CNC(=O)N1CCC(Cc2cccnc2)CC1 | -1.93 | 2.96 |
| CCNc1cc2c(nn1)CCN(C(=O)c1ccc(CNC(C)=O)o1)C2 | 5.42 | -44.4 |
| COc1ccnc(N2CCN(C(=O)NCc3ccc(C)s3)CC2)n1 | -2.05 | 31.8 |
| Cc1ccc(-c2nc(CN3CCCC3Cn3cc(C)cn3)no2)cc1 (stereo unspecified) | 1.48 | -24.5 |
| CCc1cc(O)nc(C2CCCN2C(=O)c2cccnc2)n1 (stereo unspecified) | 2.54 | 2.33 |
| Cc1ccc(C)c(NC(=O)N(C)Cc2cnn(C)c2)c1 | -1.13 | 19.8 |
| Cc1nc(C)n(C2CCCN(C(=O)c3cc4ccccc4n3C)C2)n1 (stereo unspecified) | -0.634 | 15 |
| CCOc1cc(F)ccc1NS(=O)(=O)c1cc(C)c(C(=O)O)s1 | 1.85 | -9.96 |
| Cc1csc(CNC(=O)Nc2cc(C(F)(F)F)c[nH]c2=O)n1 | -5.12 | 8.58 |
| CN(C)CC1(O)CCN(S(=O)(=O)c2ccc(F)c(F)c2)C1 (stereo unspecified) | -2.99 | 4.61 |
| CCC(CC)c1cc(CNC(=O)N2CCOC(C)C2)on1 (stereo unspecified) | -0.437 | -11.9 |
| Cc1n[nH]c(=O)c2c(NC(=O)CN3CCOC(C)C3)oc(C)c12 (stereo unspecified) | -3.61 | -52.2 |
| Cc1ccc(NC(=O)N2CCC(NC(=O)c3ccc(C)o3)CC2)cc1 | -0.605 | 25.3 |
| CCC(=O)N1CCC2(CC1)c1nc[nH]c1CCN2S(C)(=O)=O | -2.17 | 14.6 |
| COCCC(=O)N1CCC(c2noc3nc(C)cc(C(F)(F)F)c23)CC1 | 1.68 | 8.3 |
| CNC(=O)C1CCN(C(=O)CCn2cccn2)CC1 | 6.32 | 26 |
| NC(=O)C1CCN(C(=O)CCn2ccc3cc(Br)ccc32)CC1 | 0.306 | 12.4 |
| Cc1csc(N2CCCN(C(=O)C(C(C)C)n3cncn3)CC2)n1 (stereo unspecified) | -2.24 | 15.4 |
| N#Cc1cc(NC(=O)C2CC=CC2)ccc1N1CCC(O)CC1 | -1.55 | -9.47 |
| Cc1cc(NC(=O)NCC(O)c2ccc(Cl)cc2Cl)n(C)n1 (stereo unspecified) | -2.66 | 24.8 |
| COc1cc(C)sc1C(=O)N1CC(c2cccnc2)C1 | 3.09 | 12.6 |
| Cc1cc(C2CCCN2C(=O)c2cc3c(s2)CCC3)on1 (stereo unspecified) | -0.678 | 5.77 |

Source: ChEMBL document CHEMBL3988442, “University of Dundee, Small-Polar-MMV Screening Library” (2021)
